Assay [1] has as its system Jurkat. The assay can be described thus: mean cell size (FSC-A) relative to DMSO control (fraction of control); higher = larger cells. As to conditions: 48 h. A digest of the protocol: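 Jurkat cells seeded at 600 cells/µl were incubated 1 h, then exposed for 48h to the Enzo Screen-Well FDA Approved Drug Library v2.0 at 25µM in 0.9% (v/v) final DMSO. Drugs that cut counts below 20% of controls were diluted 10-fold and retested, down to 25nM. Cell count and mean cell size (forward scatter area) were read on an Accuri C6 flow cytometer, relative to solvent-only controls. Plates held 6-12 controls; values are means of 3 biological replicates.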

The subject of assay [2] is Jurkat. The assay can be described thus: cell count relative to DMSO control (fraction of control); higher = more cells (less growth inhibition). As to conditions: 48 h.

26 compounds from the supplement of paper PMC4709259 can be followed below.

Structures can show the parent of a compound that is named as a salt. ± gives the standard deviation.

In the assay with Jurkat [1], `O=C1CCc2cc(OCCCCc3nnnn3C3CCCCC3)ccc2N1` [Cilostazol] (concentration: 25 µM) gave a mean cell size of 0.98 ± 0.044. Also, the cell count with Jurkat [2] amounted to 0.819 ± 0.12.

In the assay with Jurkat [1], `N=C(N)NC(=O)Cc1c(Cl)cccc1Cl` [Guanfacine·HCl] (concentration: 25 µM) registered a mean cell size of 0.956 ± 0.059. In addition, in the assay with Jurkat [2], the cell count came out at 0.695 ± 0.13.

Compound `CCCC1O[C@@H]2C[C@H]3[C@@H]4CCC5=CC(=O)C=C[C@]5(C)[C@H]4[C@@H](O)C[C@]3(C)[C@]2(C(=O)CO)O1` (some centres not stated) [Budesonide] (concentration: 25 µM) displayed a mean cell size in the assay with Jurkat [1] of 0.945 ± 0.037. Further, the cell count with Jurkat [2] turned out to be 0.799 ± 0.046.

For the compound `CCOC(=O)[C@H](CCc1ccccc1)N[C@H]1CCc2ccccc2N(CC(=O)O)C1=O` [Benazepril·HCl] (concentration: 25 µM), in the assay with Jurkat [1], the mean cell size amounted to 0.965 ± 0.012. This compound had a cell count in the assay with Jurkat [2] of 0.885 ± 0.035.

Compound `N[C@@H](Cc1cc(I)c(Oc2ccc(O)c(I)c2)c(I)c1)C(=O)O` [Liothyronine·Na] (concentration: 25 µM) yielded a mean cell size with Jurkat [1] of 0.966 ± 0.02. In addition, the cell count in the assay with Jurkat [2] worked out at 0.648 ± 0.15.

In turn, `CC(C)NCC(O)c1ccc(O)c(O)c1` (racemic) [(±) Isoproterenol·HCl] (concentration: 25 µM) yielded a mean cell size in the assay with Jurkat [1] of 0.981 ± 0.047. For the same compound, the cell count in the assay on Jurkat [2] turned out to be 0.659 ± 0.0053.

Consider `O=P(O)(O)C(O)(Cn1ccnc1)P(=O)(O)O` [Zoledronic Acid Monohydrate] (concentration: 25 µM), for which, in the assay on Jurkat [1], the mean cell size was 0.938 ± 0.031. The cell count in the assay on Jurkat [2] turned out to be 0.296 ± 0.11.

Compound `COCCCC/C(=N\OCCN)c1ccc(C(F)(F)F)cc1` [Fluvoxamine Maleate] (concentration: 25 µM) showed a mean cell size with Jurkat [1] of 0.973 ± 0.046. In the assay with Jurkat [2], this compound came in with a cell count of 0.866 ± 0.083.

In turn, `CN(C)CCOC(c1ccccc1)c1ccccc1.Cn1c(=O)c2[nH]c(Cl)nc2n(C)c1=O` [Dimenhydrinate] (concentration: 25 µM) returned a mean cell size in the assay with Jurkat [1] of 1.05 ± 0.051. The cell count in the assay on Jurkat [2] is 0.558 ± 0.15.

For `CCN(CC)CCNC(=O)c1cc(Cl)c(N)cc1OC` [Metoclopramide·HCl] (concentration: 25 µM), the mean cell size in the assay with Jurkat [1] stood at 0.951 ± 0.018. Further, the cell count in the assay on Jurkat [2] is 0.758 ± 0.16.

Turning to `CC(C)(C(=O)c1cccnc1)c1cccnc1` [Metyrapone] (concentration: 25 µM), the mean cell size in the assay on Jurkat [1] was determined as 1.04 ± 0.058. This compound also came in with a cell count in the assay on Jurkat [2] of 0.924 ± 0.079.

In the case of `C[C@@H](CN1CC(=O)NC(=O)C1)N1CC(=O)NC(=O)C1` [Dexrazoxane] (concentration: 25 µM), in the assay with Jurkat [1], the mean cell size was determined as 0.9682 ± 0.0057. The compound also showed a cell count with Jurkat [2] of 0.411 ± 0.11.

Compound `CC1=C(/C=C/C(C)=C\C=C\C(C)=C\C(=O)O)C(C)(C)CCC1` [Alitretinoin] (concentration: 25 µM) showed a mean cell size with Jurkat [1] of 0.927 ± 0.025. Further, the cell count in the assay with Jurkat [2] turned out to be 0.555 ± 0.18.

For the compound `CC[C@H]1OC(=O)[C@H](C)[C@@H](O[C@H]2C[C@@](C)(OC)[C@@H](O)[C@H](C)O2)[C@H](C)[C@@H](O[C@@H]2O[C@H](C)C[C@H](N(C)C)[C@H]2O)[C@](C)(O)C[C@@H](C)C(=O)[C@H](C)[C@@H](O)[C@]1(C)O` [Erythromycin] (concentration: 25 µM), in the assay with Jurkat [1], the mean cell size stood at 0.97 ± 0.038. In addition, in the assay with Jurkat [2], the cell count amounted to 0.871 ± 0.061.

In turn, `C[C@H]1O[C@@H](O[C@H]2[C@@H](O)C[C@H](O[C@H]3[C@@H](O)C[C@H](O[C@H]4CC[C@@]5(C)[C@H](CC[C@@H]6[C@@H]5C[C@@H](O)[C@]5(C)[C@@H](C7=CC(=O)OC7)CC[C@]65O)C4)O[C@@H]3C)O[C@@H]2C)C[C@H](O)[C@@H]1O` [Digoxin] (concentration: 25 nM) had a mean cell size in the assay on Jurkat [1] of 0.91 ± 0.065. This compound showed a cell count in the assay with Jurkat [2] of 0.175 ± 0.093.

For `Cc1c(-c2ccccc2)oc2c(C(=O)OCCN3CCCCC3)cccc2c1=O` [Flavoxate·HCl] (concentration: 25 µM), the mean cell size in the assay on Jurkat [1] came to 1.01 ± 0.057. For the same compound, in the assay with Jurkat [2], the cell count came out at 1.01 ± 0.062.

In turn, `Fc1ccc([C@@H]2CCNC[C@H]2COc2ccc3c(c2)OCO3)cc1` [Paroxetine·HCl] (concentration: 2.5 µM) came in with a mean cell size in the assay with Jurkat [1] of 1.01 ± 0.059. In addition, the cell count with Jurkat [2] is 0.24 ± 0.057.

In the assay with Jurkat [1], `CC(C)OC(=O)CCC/C=C\C[C@@H]1[C@@H](/C=C/[C@@H](O)COc2cccc(C(F)(F)F)c2)[C@H](O)C[C@@H]1O` [Travoprost] (concentration: 25 µM) displayed a mean cell size of 0.92 ± 0.022. The same compound had a cell count in the assay on Jurkat [2] of 0.668 ± 0.084.

In the assay with Jurkat [1], `OC(CNCC(O)C1CCc2cc(F)ccc2O1)C1CCc2cc(F)ccc2O1` (configuration not stated) [Nebivolol·HCl] (concentration: 25 µM) displayed a mean cell size of 1.15 ± 0.094. The cell count in the assay on Jurkat [2] came out at 0.483 ± 0.11.

Compound `CC(C)C[C@H](NC(=O)[C@H](Cc1ccccc1)NC(=O)c1cnccn1)B(O)O` [Bortezomib] (concentration: 25 nM) returned a mean cell size with Jurkat [1] of 0.894 ± 0.064. Also, the cell count in the assay on Jurkat [2] stood at 0.112 ± 0.11.

The compound `CN/C(=N\CCSCc1nc[nH]c1C)NC#N` [Cimetidine] (concentration: 25 µM) came in with a mean cell size in the assay on Jurkat [1] of 1.02 ± 0.072. In addition, in the assay with Jurkat [2], the cell count turned out to be 0.733 ± 0.17.

In the case of `COc1ccc([C@@H]2Sc3ccccc3N(CCN(C)C)C(=O)[C@@H]2OC(C)=O)cc1` [Diltiazem·HCl] (concentration: 25 µM), the mean cell size in the assay on Jurkat [1] turned out to be 0.959 ± 0.053. The same compound had a cell count in the assay with Jurkat [2] of 0.359 ± 0.13.

`C[N+]1(C)CCC(OC(=O)C(O)(c2ccccc2)C2CCCC2)C1` (configuration not stated) [Glycopyrrolate Iodide] (concentration: 25 µM) yielded a mean cell size in the assay on Jurkat [1] of 0.995 ± 0.037. Besides, the cell count in the assay on Jurkat [2] was found to be 0.838 ± 0.061.

For `Cc1cnc(C(=O)NCCc2ccc(S(=O)(=O)NC(=O)NC3CCCCC3)cc2)cn1` [Glipizide] (concentration: 25 µM), in the assay with Jurkat [1], the mean cell size amounted to 1.09 ± 0.049. Moreover, in the assay with Jurkat [2], the cell count is 0.612 ± 0.11.

Turning to `CNS(=O)(=O)CCc1ccc2[nH]cc(C3CCN(C)CC3)c2c1` [Naratriptan·HCl] (concentration: 25 µM), the mean cell size in the assay on Jurkat [1] was determined as 0.95 ± 0.019. In the assay on Jurkat [2], this compound registered a cell count of 0.951 ± 0.065.

Turning to `CC(C)[C@H]1CC[C@H](C(=O)N[C@H](Cc2ccccc2)C(=O)O)CC1` [Nateglinide] (concentration: 25 µM), in the assay on Jurkat [1], the mean cell size turned out to be 0.966 ± 0.063. In addition, the cell count with Jurkat [2] stood at 0.883 ± 0.14.
